Among the test systems are SR leukemia; RPMI-8226 leukemia; OVCAR-8 ovarian; OVCAR-5 ovarian; OVCAR-4 ovarian; SK-OV-3 ovarian; IGROV1 ovarian; OVCAR-3 ovarian; HS 578T breast; NCI/ADR-RES ovarian.
Test in all cases: NCI-60 one-dose screen, 48 h (100 = growth as untreated, 0 = no growth, -100 = all killed)
Common to all, as to settings: 10 µM unless noted

Compounds without any hit were thinned out: in the full panel of roughly 83,000, 20% have a hit.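 Interpretation: 100, growth as untreated; towards 0, rising growth inhibition; 0, no net growth; 0 to -100, cell death. Compounds scoring below 10 were considered active.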 Unmarked numbers belong to inactive results. Calls of active or inactive are those of the source.

For 13 compounds, growth results are on record in PubChem BioAssay (NCI).

As to `COc1ccc2c(c1)c(CC(=O)[Se]C)c(C)n2C(=O)c1ccc(Cl)cc1`, the growth in the experiment with SR leukemia was 13.4%; with RPMI-8226 leukemia it was 62.6%; in the experiment with OVCAR-8 ovarian, -46.9% (active); in the experiment on OVCAR-5 ovarian, 36.8%; in the experiment with OVCAR-4 ovarian, 37.2%; in the experiment on SK-OV-3 ovarian it was 40.7%. The growth with IGROV1 ovarian is -3.14% (active); with OVCAR-3 ovarian, -12.4% (active); in the experiment with HS 578T breast, 8.49% (active); in the experiment on NCI/ADR-RES ovarian it was 3.71% (active).
Regarding `CCSc1nc(-c2ccco2)n2nc(-c3ccco3)cc2n1`, the growth with SR leukemia is 93%; in the experiment with RPMI-8226 leukemia, 52.8%; with OVCAR-8 ovarian, 97.1%; in the experiment on OVCAR-5 ovarian it was 110%; in the experiment with OVCAR-4 ovarian, 65.9%; in the experiment on SK-OV-3 ovarian, 101%. Also, the growth with IGROV1 ovarian was 82.9%; with OVCAR-3 ovarian it was 105%; in the experiment with HS 578T breast, 96.2%; in the experiment on NCI/ADR-RES ovarian, 95.3%.
In the case of `Nc1ccn(C2O[C@H](CO)[C@@H](O)[C@@H]2O)c(=O)n1` (stereo not given in full), the growth is 9.93% (active) with SR leukemia; 64.4% in the experiment on RPMI-8226 leukemia; 34% in the experiment with OVCAR-8 ovarian; 70.1% in the experiment on OVCAR-5 ovarian; 83.4% in the experiment with OVCAR-4 ovarian; 55.6% with SK-OV-3 ovarian. For the same compound, the growth was 51.9% with IGROV1 ovarian, 67.6% with OVCAR-3 ovarian, 107% with HS 578T breast and 34.6% with NCI/ADR-RES ovarian.
In the case of `CCCCCc1c(C)[nH]c(/C=C2\N=C(c3ccc[nH]3)C=C2Oc2ccc(Cl)cc2)c1C`, the growth with SR leukemia is -9.44% [100 µM] (active); in the experiment with RPMI-8226 leukemia, -32.8% [100 µM] (active); in the experiment on OVCAR-8 ovarian it was -21.5% [100 µM] (active); in the experiment with OVCAR-5 ovarian it was -3.17% [100 µM] (active); in the experiment with OVCAR-4 ovarian, 12.6% [100 µM]; with SK-OV-3 ovarian, 1.44% [100 µM] (active). Also, the growth in the experiment with IGROV1 ovarian is 13.3% [100 µM]; in the experiment on OVCAR-3 ovarian, -96.2% [100 µM] (active); in the experiment on HS 578T breast, 3.26% [100 µM] (active); in the experiment with NCI/ADR-RES ovarian, 5.31% [100 µM] (active).
As for `COc1ccc(NS(=O)(=O)N2CCCCC2)cc1`, the growth with SR leukemia was 95.3%; in the experiment with RPMI-8226 leukemia, 102%; in the experiment on OVCAR-8 ovarian, 105%; in the experiment with OVCAR-5 ovarian, 117%; with OVCAR-4 ovarian it was 125%; in the experiment with SK-OV-3 ovarian, 99.6%. In addition, the growth is 110% in the experiment with IGROV1 ovarian, 107% in the experiment with OVCAR-3 ovarian, 108% with HS 578T breast and 116% in the experiment on NCI/ADR-RES ovarian.
With `CCN(CC)c1ccc(N=C2C=CC(=O)C=C2NC(C)=O)cc1`, the growth was 110% in the experiment with SR leukemia; 89.8% with RPMI-8226 leukemia; 94% in the experiment on OVCAR-8 ovarian; 108% in the experiment on OVCAR-5 ovarian; 104% in the experiment on OVCAR-4 ovarian; 86.9% in the experiment on SK-OV-3 ovarian. The growth in the experiment with IGROV1 ovarian is 96.7%; in the experiment with OVCAR-3 ovarian, 74.2%; in the experiment with HS 578T breast it was 104%; in the experiment with NCI/ADR-RES ovarian, 105%.
As for `COc1ccc(-c2cc(-c3nnc(SCC(=O)Nc4ccc(C(C)=O)cc4)n3-c3ccccc3)c3ccccc3n2)cc1OC`, the growth in the experiment on SR leukemia was 121%; in the experiment with RPMI-8226 leukemia it was 105%; in the experiment on OVCAR-8 ovarian, 104%; in the experiment on OVCAR-5 ovarian it was 106%; in the experiment on OVCAR-4 ovarian, 106%; with SK-OV-3 ovarian, 81.6%. In addition, the growth was 105% in the experiment on IGROV1 ovarian, 96.8% with OVCAR-3 ovarian, 108% in the experiment on HS 578T breast and 104% with NCI/ADR-RES ovarian.
Turning to `CNCCCn1c2c(c3ccc(F)cc3c1=O)C(=O)c1cc(OC)cnc1-2`, the growth in the experiment with SR leukemia was -9.31% (active); in the experiment with RPMI-8226 leukemia, -20.4% (active); in the experiment with OVCAR-8 ovarian it was -19.8% (active); in the experiment with OVCAR-5 ovarian, -8.53% (active); in the experiment with OVCAR-4 ovarian it was -5.91% (active); in the experiment with SK-OV-3 ovarian, -24.5% (active). Moreover, the growth in the experiment with IGROV1 ovarian is 11.4%; in the experiment on OVCAR-3 ovarian, -11.4% (active); in the experiment with HS 578T breast, 22.1%; with NCI/ADR-RES ovarian it was 3.1% (active).
Turning to `C/C(=C\CCc1ccoc1)CC/C=C(\C)CCCNc1ccc(F)cc1`, the growth in the experiment on SR leukemia is 83.4%; in the experiment on RPMI-8226 leukemia, 53.8%; in the experiment on OVCAR-8 ovarian, 101%; in the experiment on OVCAR-5 ovarian, 93.5%; in the experiment with OVCAR-4 ovarian it was 75.2%; with SK-OV-3 ovarian it was 101%. For the same compound, the growth is 91.7% in the experiment on IGROV1 ovarian, 99.9% with OVCAR-3 ovarian, 109% in the experiment with HS 578T breast and 98.1% in the experiment on NCI/ADR-RES ovarian.
Turning to `O=Cc1ncc(-c2ccc(C(F)(F)F)cc2)c(NC2CCCCCC2)n1`, the growth in the experiment with SR leukemia was -29.1% [100 µM] (active); with RPMI-8226 leukemia, -35.1% [100 µM] (active); with OVCAR-8 ovarian, -68.2% [100 µM] (active); with OVCAR-5 ovarian, -91.8% [100 µM] (active); in the experiment with OVCAR-4 ovarian, -73.8% [100 µM] (active); in the experiment on SK-OV-3 ovarian it was -13.7% [100 µM] (active). For the same compound, the growth was -68.3% [100 µM] (active) with IGROV1 ovarian, -94.5% [100 µM] (active) with OVCAR-3 ovarian, -39.1% [100 µM] (active) with HS 578T breast and -69.8% [100 µM] (active) in the experiment with NCI/ADR-RES ovarian.
On to `C[N+]1(C)C2CC[C@@H]1CC(OC(=O)C(O)c1ccccc1)C2` (stereo not given in full), for which the growth in the experiment on SR leukemia was 115%; with RPMI-8226 leukemia, 93.9%; with OVCAR-8 ovarian, 108%; in the experiment with OVCAR-5 ovarian it was 106%; with OVCAR-4 ovarian, 110%; in the experiment with SK-OV-3 ovarian, 117%. Also, the growth in the experiment on IGROV1 ovarian is 103%; with OVCAR-3 ovarian, 121%; in the experiment on HS 578T breast, 119%; in the experiment with NCI/ADR-RES ovarian, 103%.
On to `COc1cc(/C=C2\SC(N3CCCCC3)=NC2=O)ccc1OCCCCCCOc1ccc(/C=C2\SC(N3CCCCC3)=NC2=O)cc1OC`, for which the growth is 0.724% (active) with SR leukemia; -5.76% (active) in the experiment on RPMI-8226 leukemia; 8.07% (active) in the experiment on OVCAR-8 ovarian; 40.6% in the experiment with OVCAR-5 ovarian; 21% in the experiment with OVCAR-4 ovarian; 41.9% with SK-OV-3 ovarian. Moreover, the growth with IGROV1 ovarian is 19.5%; in the experiment with OVCAR-3 ovarian it was -82.9% (active); in the experiment on HS 578T breast, 7.66% (active); in the experiment on NCI/ADR-RES ovarian, 0.636% (active).
In the case of `CCSc1nc(-c2ccc(F)cc2)c(C#N)c(=O)[nH]1`, the growth is 118% with SR leukemia; 105% in the experiment with RPMI-8226 leukemia; 107% with OVCAR-8 ovarian; 95.9% in the experiment with OVCAR-5 ovarian; 103% in the experiment on OVCAR-4 ovarian; 111% with SK-OV-3 ovarian. The growth in the experiment on IGROV1 ovarian is 107%; with OVCAR-3 ovarian it was 122%; in the experiment on HS 578T breast, 117%; with NCI/ADR-RES ovarian it was 103%.
